# RT RNaseH block = HIV-1 RT RNase H inhibitors, primary screen, biochemical, fluorescence | Gag-Pol polyprotein (Human immunodeficiency virus type 1 group M subtype B (isolate … | RT-RNase H RNA/DNA duplex cleavage | inhibition, % at 10 µM | 65,000 compounds, 1.9% hits; in the data active = inhibition above about 50%
# RmlC RmlD mix = RmlC and RmlD coupled enzyme inhibitors, primary screen, biochemical, 384-well, compound mixtures, retest; 110,000 compounds, 0.39% hits; RmlC/RmlD coupled enzyme inhibition, 384-well mixture HTS; inhibition, % at 5.5 µM; in the data active = inhibition above about 30%, passing the limit was not always enough
# Numbers stand for hits; 0 = inactive; - = no result given; + = active, no number. This is one part of a sample in which hits are shown more often than they occur.
SMILES,RT RNaseH block,RmlC RmlD mix
c1cc(C(c2nnnn2C2CCCC2)N2CCOCC2)ccn1 (centres undefined),0,0
Cc1nc2c(c(=O)n1Cc1ccccc1Cl)c1nc3ccccc3nc1n2Cc1ccco1,0,-
Cc1cc(C)c2c(n1)nn1c(NCCN3CCOCC3)cc(C)nc21,0,58
Cc1ccsc1C1NC(=O)c2c(sc3c2CCCC3)N1 (centres undefined),58,0
COC(=O)c1ccc(Nc2ncnc3c2cnn3-c2cccc(C)c2)cc1,60,-
N#CCCCCN1c2cccc3cccc(c23)S1(=O)=O,0,0
CCCOC(=O)CSc1nc(N)c(C#N)c(CC)c1C#N,0,0
COc1ccc(-c2nc(-c3ccc(NC(=O)c4ccc(Br)o4)cc3)no2)cc1OC,0,0
COCCN(C(=O)c1csnn1)C(C(=O)NC(C)(C)C)c1cccc(OC)c1 (centres undefined),0,0
O=C(NCC1CC1)C1(C(F)(F)F)CC(CCCO)CCCO1 (centres undefined),-,0
COCCNc1cc(C)nc2c3c(C)cc(C)nc3nn12,0,58
COc1cc(C(=S)N2CCCC2)cc(Cl)c1O,71,0
Cc1cc(NCCN2CCOCC2)n2nc(C)c(-c3ccccc3)c2n1,0,0
COc1ccc2nc(C3CCCCC3)c3c(c2c1)CCC3,-,0
CCNc1ccc(Br)cc(C(=O)/C=C/c2ccc(Cl)cc2Cl)c1=O,-,0
COc1ccc(CCC(=O)Nc2ccc(-c3noc(-c4ccc(OC)c(OC)c4)n3)cc2)cc1,61,0
O=C(O)c1ccc2c(c1)-c1nc3ccccc3n1C2=O,-,122
O=S(=O)(Cc1ccccc1)c1cnc2ccccc2n1,-,0
Cc1oc2c(O)c(O)ccc2c(=O)c1-c1ccccc1,70,0
CC1CCN(c2ccc3c(c2)S(=O)(=O)c2ccccc2C3=O)CC1,-,0
Cc1ccc(NC(=O)c2cc(NC(=O)c3ccco3)ccc2N2CCOCC2)cc1,0,0
Cc1nc(NC2=NCN(CC3CCCO3)CN2)nc2ccccc12 (centres undefined),0,-
CCCCNC(=O)C(c1ccc(OCC(=O)OC)c(C(=O)OC)c1)N(CCc1c[nH]c2ccccc12)C(=O)CCCCCN1C(=O)NC(c2ccc(-c3ccccc3)cc2)C(C(=O)OCc2ccccc2)=C1C (centres undefined),-,0
COc1ccc(C2C(C(C)=O)=C(C)Nc3ncnn32)cc1OC (centres undefined),0,0
CC(C)Oc1ccc(Cl)cc1Nc1nc(NCCO)nc(N2CCCC2)n1,-,0
SMILES,RT RNaseH block,RmlC RmlD mix
Cc1ccc2[nH]c3c(=O)n(CCN4CCOCC4)cnc3c2c1,-,0
O=C(NCc1ccco1)c1sc(=S)n2c1[nH]c(=O)c1ccccc12,58,0
COc1ccc(S(=O)(=O)N(CCc2ccccc2)CC(=O)O)cc1C,-,0
O=C(Nc1ccc(-c2nc3ccccc3o2)cc1)c1ccc2c(c1)OCO2,0,0
CCCC[C@@H]1CCCO[C@@](C(=O)NCc2ccc(C)o2)(C(F)(F)F)C1,-,0
O=C(CC1NCCNC1=O)Nc1ccc2c(c1)OCO2 (centres undefined),-,0
NC(=O)c1c(NC(=O)c2cccs2)sc2c1CCCCCC2,57,0
O=C(Nc1sc2c(c1C(=O)O)CCC2)c1cccs1,0,-
CCOC(=O)c1cc2c(nc1N)CC(C)(CC)OC2 (centres undefined),-,0
O=C(NC1CCCC1)c1sc(=S)n2c1[nH]c(=O)c1ccccc12,0,0
CC(C)(C)C1=Nn2c(nnc2-c2ccccc2F)SC1,0,0
Cn1cc(C[C@H](NC(=O)OC(C)(C)C)C(=O)N[C@@H](CO)Cc2ccccc2)c2ccccc21,-,0
CCC(C)C(NC(=O)c1ccccc1NC(=O)c1ccc(OC)cc1)C(=O)NCc1ccco1 (centres undefined),55,0
O=C(c1ccco1)N1CCN(C(=O)c2cc(-c3ccncc3)nc3ccc(Br)cc23)CC1,0,0
Cc1csc(Sc2nc3c(c(=O)[nH]c(=O)n3C)n2CCCc2ccccc2)n1,0,0
O=C(Nc1nc(-c2ccccc2)cs1)c1ccc(Br)o1,66,0
COCCCn1c(N)c(C(=O)OC(C)COC)c2nc3ccccc3nc21 (centres undefined),0,46
Cc1cccn2c(=O)c3cc(C(=O)NC(C)C)c(=N)n(Cc4ccncc4)c3nc12,0,-
CCOC(=O)N1CCN(c2ncnc3c2cnn3-c2ccc(Cl)cc2)CC1,69,0
CCC(c1nnc(SCC(=O)NCCc2ccc(Cl)cc2Cl)o1)N(C)C (centres undefined),51,0
COc1ccc(NC(=O)C2=C(C)Nc3ncnn3C2c2ccccc2C(F)(F)F)c(OC)c1 (centres undefined),0,0
Cc1cc(C)nc(Nc2nc3ccccc3[nH]2)n1,0,0
O=C(O)CCC(=O)NC1CCCCCCC1,0,0
Cc1cccn2c(=O)c3cc(C(=O)NCC4CCCO4)c(=N)n(Cc4cccnc4)c3nc12 (centres undefined),0,37
CC(C)OC(=O)CC(=O)CSc1nc2c(cc1C#N)CCC2,0,97
SMILES,RT RNaseH block,RmlC RmlD mix
N=c1c(C(=O)NCC2CCCO2)cc2c(=O)n3ccccc3nc2n1Cc1cccnc1 (centres undefined),0,0
O=C(CSc1ccc2nnc(-c3ccncc3)n2n1)N1CCc2ccccc21,0,-
C/C(Cl)=C/Cn1c(=O)c2c(nc(Br)n2Cc2ccccc2)n(C)c1=O,0,0
CCOC(=O)c1c(NC(=O)OC)sc(C(=O)N(C)C)c1C,52,0
CCOC(=O)CSc1nc2ccccc2c(=O)n1-c1ccc(C(=O)NCCOC)cc1,-,0
CCN1CCN(c2ncnc3c2cnn3-c2ccc(Cl)cc2)CC1,0,0
Cn1c(C(=O)N2CCN(C(=O)c3ccco3)CC2)cc2c(=O)n3ccccc3nc21,0,96
COc1ccc(OC)c(NC(=O)c2cc(-c3cc(Cl)ccc3O)n[nH]2)c1,0,0
Cc1ccc2oc(=O)c3cnn(CC(=O)NC4CCN(Cc5ccccc5)CC4)c3c2c1,0,0
COc1ccc(Cc2nnc(NC(=O)Cc3cccs3)s2)cc1OC,80,0
N#CC1=C2SCN(Cc3ccco3)CN2C(=O)CC1c1cccc2ccccc12 (centres undefined),57,0
CCCCSc1nc2c(cnn2-c2ccc(F)cc2)c(=O)[nH]1,0,0
C=CC(=C)CC(NC)c1ccccc1 (centres undefined),51,0
O=C(CSc1ccccn1)c1ccc(F)cc1,65,0
O=C(Nc1ccc(NC(=S)NC(=O)c2ccccc2Cl)cc1)c1cccc(Cl)c1,-,0
Cc1ccc(C(=O)NNC(=O)CSc2nnc(-c3ccncc3)n2-c2ccc(C)cc2)cc1,-,0
COC(=O)CC(=O)CSc1nc2c(cc1C#N)CCC2,0,77
C#Cc1ccc([C@@H]2C=C(C(=O)N3CCOCC3)O[C@H](OCc3ccc(CO)cc3)C2)cc1,-,0
Cc1nnc(NC(=O)c2c(-c3ccccc3)noc2C)s1,-,0
CCCCC(=O)NC1=NC(=O)C(C)(C)S1,0,0
